TEAD-YAP block: TEAD-YAP interaction inhibition; AID 1259422; HEK-TIYL cells, TEAD-Gal4/YAP UAS-luciferase luminescence; hit rate 1.4% among 640,000; inhibition, % at 9.12 µM; in the data active = inhibition above about 32%
MITF primary: human MITF inhibition, primary screen; AlphaScreen MITF homodimerization, bead proximity signal; hit rate 0.91% among 650,000; inhibition, % at 2.6 µM; AID 1259374; O75030; in the data active = inhibition above about 50%
GPR151 ag: activates the human receptor GPR151; Q8TDV0; hit rate 1% among 650,000; AID 1508602; activation, % at 11.2 µM; PathHunter beta-arrestin GPR151 cells, luminescence; in the data active = activation above about 4.9%
FBW7 activator: human FBW7 E3 ligase activation, primary screen | Q969H0 | AlphaScreen FBW7–phospho-cyclin E peptide binding, activator screen | normalized activity (activation), % at 26.1 µM | hit rate 0.13% among 650,000 | AID 1259310; in the data active = normalized activity above about 1.9%;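 also: purified mutant Fbw7 with reduced substrate affinity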
GPR151 confirm: human GPR151 activation, confirmation screen; activation, % at 11.2 µM; shares compounds with GPR151 ag; AID 1508609; GPR151 PathHunter beta-arrestin cells, luminescence, 90 min; % of EA-reagent control over plate median; 6,700 tested, under 10 active;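 active = mean percent activation across replicates above the confirmation screen cutoff of 4.91%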
GPR119 ag: GPR119 activation, counter-screen for GPR151 activators | hit rate 0.3% among 6,700 | AID 1508611 | shares compounds with GPR151 ag | activation, % at 11.2 µM | GPR119 PathHunter beta-arrestin cells, luminescence, 90 min; 0 = compound-well median, 100 = enzyme-acceptor control;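 active = mean percent activation in the counterscreen above 29.09%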;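 also: counterscreen on off-target GPR119 to flag nonselective hits from the GPR151 activator screen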
Target sequence (Q8TDV5 whole entry, looked up): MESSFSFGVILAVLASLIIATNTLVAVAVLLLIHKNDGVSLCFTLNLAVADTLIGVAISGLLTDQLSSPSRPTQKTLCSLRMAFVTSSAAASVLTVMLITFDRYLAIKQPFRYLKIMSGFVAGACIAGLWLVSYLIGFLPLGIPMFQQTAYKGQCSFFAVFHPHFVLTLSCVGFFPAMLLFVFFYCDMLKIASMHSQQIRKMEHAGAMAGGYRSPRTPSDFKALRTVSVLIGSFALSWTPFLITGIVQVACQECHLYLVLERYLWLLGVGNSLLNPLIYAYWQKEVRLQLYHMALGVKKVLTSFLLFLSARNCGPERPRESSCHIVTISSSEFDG
Numbers stand for hits; n = inactive; x = not tested or not shown. A selection: hits, their analogues and other compounds. The true share with any hit is near 3.5%.

SMILES	TEAD-YAP block	MITF primary	GPR151 ag	FBW7 activator	GPR151 confirm	GPR119 ag
Cc1cnc(CN2CCc3c([nH]c4ccccc34)C2c2cccc(O)c2)[nH]1 (centres undefined)	n	n	n	n	x	x
O=C(NC(c1ccc(Cl)cc1)c1ccc2cccnc2c1O)C1CCCCC1 (centres undefined)	n	n	n	n	x	x
NC(C(=O)N1CCN(c2ccc3cnccc3c2)CC1)c1ccc(-c2ccccc2)cc1 (centres undefined)	n	n	7.5	n	n	n
O=C1/C(=C/c2cc(Br)c(O)c(Br)c2)SC(=Nc2ccccc2)N1C1CCCC1	n	n	n	n	x	x
CC1(C(=O)NNC(=S)NCc2ccco2)CC1(Cl)Cl (centres undefined)	n	n	5.3	n	n	n
CCOc1ccccc1CN1CCN(Cc2c(C)nn(CC)c2C)CC1CCO (centres undefined)	n	n	n	n	x	x
CC(C)NC(=O)CCn1c(=O)oc2ccccc21	n	n	8.1	n	n	n
COc1ccc(C2/C(=C(\O)c3ccccc3)C(=O)C(=O)N2c2nc3ccccc3s2)c(OC)c1 (centres undefined)	n	n	n	n	x	x
O=C(N/N=C/c1ccncc1)c1cc(-c2ccc(Br)cc2)n[nH]1	n	n	5.8	n	n	n
N#Cc1c2ccc([N+](=O)[O-])cc2[n+]([O-])n1-c1ccccc1	n	n	n	n	x	x
CCOC(=O)C1=C(O)/C(=C/c2ccc(N(C)C)cc2)N=C1C	n	n	12	n	n	n
CCOc1ccc(S(=O)(=O)Nc2ccc(C(=O)O)cc2)cc1	n	n	n	n	x	x
CCCNc1nc(Nc2ccncn2)nc2c1ncn2C1CCCCC1	n	n	4.9	n	n	n
CC(C)COC(=O)n1c(=O)oc2cc(Br)ccc21	n	n	n	n	x	x
Cc1ccc(S(=O)(=O)Cn2nnnc2CN2CCN(c3ccccc3)CC2)cc1	n	n	n	n	x	x
Cc1[nH]n(-c2ccccc2)c(=O)c1C(N)=NC(=O)c1ccccc1	n	n	n	n	x	x
O=C(Cc1ccccc1)NCC(=O)OCc1ccccc1	n	n	6.3	n	n	n
CC(C)CCNC(=O)NC(=O)COC(=O)c1cc2ccccc2oc1=O	n	n	12	n	n	n
Cc1sc2nc(C(C)C)n3c(SCC(=O)NNC(=O)C(C)C)nnc3c2c1C	n	n	7.4	n	n	n
CCC1CCCCN1CCCNC(=O)c1nn(-c2cc(OC)cc(OC)c2)c(=O)c2ccccc12 (centres undefined)	n	n	n	n	x	x
O=C1CC2c3ccccc3C1C1C(=O)N(c3ccccc3)C(=O)C21 (centres undefined)	n	n	8.7	n	n	n
CC12CCC(C(=O)Nc3ccc(F)c(F)c3)(CC1=O)C2(C)C (centres undefined)	n	n	8.8	n	n	n
CCSc1ccccc1C(=O)Nc1ccc(S(=O)(=O)N2CCOCC2)cc1	n	n	6.5	n	n	n
CCCCC(=O)Nc1nnc(S(=O)(=O)N(CC)c2ccc(Cl)cc2)s1	n	n	5.7	n	n	n
O=c1cc(-c2ccc(O)cc2)oc2cc(O[C@@H]3O[C@H](CO)[C@@H](O)[C@H](O)[C@H]3O[C@@H]3OC[C@](O)(CO)[C@H]3O)cc(O)c12	n	n	8.2	n	n	n
SMILES	TEAD-YAP block	MITF primary	GPR151 ag	FBW7 activator	GPR151 confirm	GPR119 ag
Cc1cccc(N2CCN(S(=O)(=O)c3cc(Cl)sc3Cl)CC2C)c1 (centres undefined)	n	n	n	n	x	x
O=C(c1ccccc1)N1CCN(c2ccc(Nc3ccccn3)nn2)CC1	n	n	n	n	x	x
O=C(c1ccc(-c2ccccc2)cc1)N1CCN(Cc2ccncc2)CC1	n	n	n	n	x	x
O=S1(=O)N=C(N(CCO)/N=C/c2cccc(O)c2O)c2ccccc21	n	n	5.9	n	n	n
CN(C1=C(NCCO)C(=O)c2ccccc2C1=O)c1ccccc1	n	n	n	n	x	x
COC(=O)C1=C(C)N(c2ccc(F)cc2)C(=O)/C1=C\c1ccc(F)cc1	n	n	n	n	x	x
CSc1nc2[nH]c(=O)cc(O)c2s1	n	n	5.5	n	n	n
CCOC(=O)C1=C(c2ccc(F)cc2)C(=O)c2ccccc2C1=O	n	n	n	n	x	x
O=C(OCc1nc2ccccc2s1)c1ccccc1	n	n	6.7	n	n	n
O=C(NC1CCN(Cc2ccccc2)CC1)c1cnc(N2CCc3ccccc3C2)s1	n	n	n	n	x	x
Cc1ccc(C(=O)N[C@H]2C[C@H]3C(=O)N[C@H](C)C(=O)N3C2)cc1	n	n	5.9	n	n	n

Source: PubChem
